Screening results as filed in PubChem.
Rows were chosen to be rich in hits. Some 19% of all compounds tested hit in one or more screens of this group.
TDP1 cell noCPT: qHTS for Inhibitors of human tyrosyl-DNA phosphodiesterase 1 (TDP1): qHTS in cells in absence of CPT; DT40 Tdp1-/- hTDP1 cells, no CPT, ATP luminescence, 48 h; Potency, µM (titrated, usually from 46.2 µM), for the others: at the highest dose activity change, negative = growth inhibition, actives largely listed as inhibitors; 420,000 compounds, 15% hits; AID 686978, 2013; further: potency means the concentration at half of the fitted maximal effect; on the % scale 0 is the no-effect control and ±100 the full control effect; nearly all actives have a fitted effect of over 55% in size
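No-CPT arm: Tdp1-/-;hTDP1 DT40 cells (400/well) plus compounds, incubated ≥48 hr at 37 °C. Readout CellTiter-Glo luminescence.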
IL-1B inflam inh: inflammasome signaling inhibition, IL-1 beta readout | 360,000 compounds, 4.7% hits | THP-1 LPS/ATP IL-1B secretion, AlphaLISA, 16 h; stronger effect = lower value | AID 743279 | activity change, % at 57.5 µM; in the data active means activity change below about -50%; inconclusive means mostly about -30% to -49%; further: on the % scale 0 is the no-effect control and ±100 the full control effect
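Secreted IL-1B measured by AlphaLISA bead assay after 16 h compound exposure of THP-1 cells; compounds (final up to 57.5 uM) added 1 h before LPS (250 ng/mL) and ATP (1.25 mM) stimulation; lower signal means less secretion.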
TDP1 cell CPT: DT40-hTDP1 cell growth loss with CPT | chicken DT40 Tdp1-/-;hTDP1 cells + 20 nM CPT, ATP luminescence, 48 h | 420,000 compounds, 12% hits | AID 686979 | Potency, µM (doses to about 46.2 µM), for the others: at the top dose activity change, negative = growth inhibition, actives largely listed as inhibitors; further: potency means the concentration at half of the fitted maximal effect; on the % scale 0 is the no-effect control and ±100 the full control effect; nearly all actives have a fitted effect of over 55% in size
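Cell growth measured by CellTiter-Glo luminescence after a minimum 48 h, 37 C compound exposure with 20 nM CPT in Tdp1-knockout DT40 cells stably expressing hTDP1, seeded 400/well; qHTS titration format.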
TGFb inhibitor: blocks TGF-b signaling. HepG2 CAGA-GFP TGF-b/SMAD3 reporter, GFP fluorescence, 18 h; TGF-beta stimulated, 500 pg/mL final. Potency, µM (highest dose often 46.1 µM), inactives show at the highest dose activity, negative = inhibition, hits mostly inhibitors. 410,000 compounds, 1.2% hits. AID 588855; further: potency means the concentration at half of the fitted maximal effect; on the % scale 0 is the no-effect control and ±100 the full control effect; nearly all actives have a fitted effect of over 65% in size
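Cell-based qHTS in HEPG2 carrying a CAGA-GFP Smad reporter; compounds added before 500 pg/mL final TGF-beta, 18 h incubation at 37 degrees C, GFP fluorescence quantified per cell by imaging cytometry.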
TDP1 inh: blocks human tyrosyl-DNA phosphodiesterase 1. Potency, µM (highest dose often 130 µM), for inactives: at the highest dose activity change, negative = inhibition, actives largely listed as inhibitors. recombinant TDP1, AlphaScreen DNA substrate cleavage. AID 485290. 350,000 compounds, 0.28% hits; further: potency means the concentration at half of the fitted maximal effect; on the % scale 0 is the no-effect control and ±100 the full control effect; nearly all actives have a fitted effect of over 40% in size
Target sequence (Q9NUW8 whole entry, looked up): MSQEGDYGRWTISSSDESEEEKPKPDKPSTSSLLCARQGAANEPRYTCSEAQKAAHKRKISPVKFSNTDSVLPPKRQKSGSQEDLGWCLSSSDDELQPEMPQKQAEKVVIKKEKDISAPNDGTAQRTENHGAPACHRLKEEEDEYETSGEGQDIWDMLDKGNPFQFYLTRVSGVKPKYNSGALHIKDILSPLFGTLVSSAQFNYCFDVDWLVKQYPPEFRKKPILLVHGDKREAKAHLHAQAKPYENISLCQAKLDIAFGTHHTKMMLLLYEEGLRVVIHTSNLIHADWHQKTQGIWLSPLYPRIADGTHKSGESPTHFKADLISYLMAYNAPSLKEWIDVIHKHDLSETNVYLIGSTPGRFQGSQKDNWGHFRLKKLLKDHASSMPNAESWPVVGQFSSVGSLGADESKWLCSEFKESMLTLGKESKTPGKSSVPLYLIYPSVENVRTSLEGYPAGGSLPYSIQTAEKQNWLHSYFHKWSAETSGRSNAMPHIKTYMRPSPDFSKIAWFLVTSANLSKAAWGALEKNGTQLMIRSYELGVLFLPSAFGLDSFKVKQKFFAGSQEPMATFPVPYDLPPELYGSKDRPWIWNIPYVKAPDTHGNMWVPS
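Tdp1 1 nM final; 15 min RT w/ cpd; substrate 15 nM, 5 min; beads 10 ug/ml, 10 min; AlphaScreen read. Neg ctrl: no enzyme.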
HepG2 viability: kills HepG2 cells in TGF-b inhibitor counter-screen | HepG2 CAGA-GFP viability, ATP luminescence, 18 h | Potency, µM (series often up to 46.1 µM), inactives show at the highest dose activity change, negative = cytotoxicity, hits mostly cytotoxic | 410,000 compounds, 0.76% hits | AID 588856; further: potency means the concentration at half of the fitted maximal effect
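HepG2 CAGA-GFP cells (1000/well, DMEM with 1% FBS) received compound, then TGF-beta at 500 pg/mL final, and were incubated 18 hours at 37 degrees C. Viability was read by CellTiter-Glo luminescence. Media-only wells were set as complete cell-killing and DMSO as no toxicity.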
The depositor's hits bear a star; u = inconclusive; x = not tested or not shown; [ ] = dose if it differs, or a comment. Unless noted, the call rests on the fitted dose curve; in most records, active means well fitted curve in the direction sought with a large enough effect; inconclusive means small, poorly fitted or top-dose-only effect, or another doubt; inactive means no such curve, though single readings can be large; an effect the other way counts as inactive or inconclusive.

SMILES | TDP1 cell noCPT | IL-1B inflam inh | TDP1 cell CPT | TGFb inhibitor | TDP1 inh | HepG2 viability
O=C(NCCNc1ccnc2cc(Cl)ccc12)c1ccccc1F | 4.1µM* | -14 | 6.5µM* | -12% | x | -23%
CCOc1ccc(C(CCc2ccccc2)NC(=O)c2ccccc2F)cc1OCC (stereo unspecified) | u | -21 | 35µM* | 24% | -1% | -18%
CCOc1ccc(Nc2nc(N)nc(CSC(=S)N3CCN(c4ccccc4)CC3)n2)cc1 | 18µM* | -1 | 15µM* | -1% | x | -15%
CCCCc1ccc(NC(=O)N2CCNC(=O)C2CC(=O)Nc2ccsc2C(=O)OC)cc1 (stereo unspecified) | -20% | -29 | 10% | u | x | 2%
O=C(CSc1cn(CC(=O)N2CCCCC2)c2ccccc12)Nc1ccc(C(F)(F)F)cc1 | -23% | x | -16% | -16% | 8% | -2%
Cn1cc(CN2CCC(C(=O)Nc3cccc(-c4cscn4)c3)CC2)cn1 | 2% | 28 | -18% | -4% | 5%[56.1 µM] | 1%
O=S(=O)(c1cc(Cl)cc(Cl)c1)N1CCN(c2nc(-c3cccs3)nc3ccccc23)CC1 | u | x | -27% | 4% | x | 4%
COc1ccc(-c2nnc3n2N=C(c2ccccc2OC)CS3)cc1 | x | x | x | x | 7% | x
Cc1nc(NC(=O)C(C)(C)C)sc1-c1csc(N)n1 | 23µM* | -12 | u | 4% | x | -1%
CCCn1nnnc1NCc1c(F)cccc1Cl | u | 2 | u | -5% | 0% | 3%
CCOC(=O)c1ccc(N2CCN(c3cccc(Cl)c3)CC2)c(NC(=O)Nc2ccc(OC)cc2OC)c1 | -10% | x | -16% | -7% | 5% | -2%
CC(=O)N1CCc2cc(Br)cc(S(=O)(=O)N3CCC(C(=O)Nc4cccc(C)c4C)CC3)c21 | -23% | x | -1% | 0% | 5% | -1%
CN(CCc1ccccc1)c1cc2c(c3c1ccn3C)C1CCC2C1 (stereo unspecified) | u | 5 | 16µM* | -17% | x | -10%
Cc1sc(NC(=O)C2CSC3(C)CCC(=O)N23)nc1-c1ccc(F)cc1 (stereo unspecified) | 18µM* | 0 | 15µM* | u | 4% | -23%
Cc1cccc(NC(=O)c2ccc(-n3c(C)nnc3C)cc2)c1 | -11% | x | 4% | 7% | 9% | -2%
Cc1ccc(NC(=O)Cn2c(=O)ccc3cc(S(=O)(=O)N4CCC(C)CC4)ccc32)cc1Cl | 6.5µM* | x | 12µM* | 2% | -11% | -20%
CCCCN1/C(=C/c2ccc3ccccc3[n+]2CC)Sc2ccccc21 | 0.23µM* | -98* | 0.26µM* | 67% | 2% | -30%
CCc1ccc(NC(=O)Nc2cn(C)c(=O)c3ccccc23)cc1 | 21µM* | x | 21µM* | -24% | -3% | -18%
CCc1nc2ccc(C(=O)N(C)Cc3ccccc3)cn2c1N(C)Cc1ccc(OC)cc1 | 12µM* | -14 | 12µM* | u | x | -27%
CCCCN(C)C(=O)c1ccc2c(c1)S(=O)(=O)c1ccccc1C2=O | -9% | 6 | -16% | -20% | 5% | -12%
O=C(Nc1cccnc1)C1Cc2c(-c3ccccc3Oc3ccccc3)ccnc2O1 (stereo unspecified) | 23µM* | u | u | -21% | x | -22%
